Experimental data: PubChem BioAssay
For part of these data: Entries with a potency or affinity are not part of this list. Calls of active or inactive are those of the source.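 Rule for the calls, unless noted: active = fitted half-maximal concentration within 10 nM to 100 µM, steepness 0.5 to 2, significant signal drop, low assay interference; inactive = the rest.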

Experiments:
[1] = target: Cell division control protein 42 homolog (Homo sapiens) (UniProt P60953); experiment: inhibition of fluorescent GTP binding to constitutively active Cdc42 – biochemical, multiplex bead flow cytometry, Bodipy-FL-GTP, dose response (AID 1333;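 active = fitted half-maximal concentration within the tested dose range, moderate curve steepness, a statistically real signal drop, and little compound fluorescence or tag-binding interference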)
Chain of Cell division control protein 42 homolog (Homo sapiens) (P60953 whole entry, looked up): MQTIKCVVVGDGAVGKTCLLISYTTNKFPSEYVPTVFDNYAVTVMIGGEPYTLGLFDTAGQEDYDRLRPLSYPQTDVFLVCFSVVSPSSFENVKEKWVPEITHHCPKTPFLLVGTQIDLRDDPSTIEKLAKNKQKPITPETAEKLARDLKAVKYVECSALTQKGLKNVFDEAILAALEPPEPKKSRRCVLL

[2] = target: Cell division control protein 42 homolog (Homo sapiens) (UniProt P60953); experiment: inhibition of fluorescent GTP binding to wildtype Cdc42 – biochemical, multiplex bead flow cytometry, Bodipy-FL-GTP, dose response (AID 1334;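 active = fitted half-maximal concentration within the tested range, moderate curve steepness, significant signal drop, and little compound fluorescence or bead-linkage interference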); settings: bead-based flow cytometry, Bodipy-FL-GTP binding to GST-Cdc42; at 100 µM (top of the series) unless noted
[3] = target: GTPase HRas (Homo sapiens) (UniProt P01112); experiment: Ras wt fluorescent GTP loading blockade – biochemical, wildtype, multiplex bead flow cytometry, dose response (AID 1335); settings: bead-based flow cytometry, Bodipy-GTP binding to GST-Ras; at 100 µM (top of the series) unless noted
Chain of GTPase HRas (Homo sapiens) (P01112 whole entry, looked up): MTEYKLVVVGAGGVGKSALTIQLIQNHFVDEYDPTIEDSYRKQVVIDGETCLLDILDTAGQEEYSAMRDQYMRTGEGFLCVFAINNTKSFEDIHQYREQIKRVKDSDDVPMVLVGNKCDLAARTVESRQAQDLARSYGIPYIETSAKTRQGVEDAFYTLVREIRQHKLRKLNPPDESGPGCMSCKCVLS

[4] = tested on: Ras-related protein Rab-7a (dog), GTP binding; experiment: blockers of fluorescent GTP binding to Rab7 – biochemical, wildtype, multiplex bead flow cytometry, dose response (AID 1336; call rule not given here)
[5] = target: Ras-related C3 botulinum toxin substrate 1 (Homo sapiens) (UniProt P63000); experiment: inhibition of wildtype Rac1 nucleotide loading – biochemical, multiplex bead flow cytometry, dose response (AID 1340;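 active = dose curve with midpoint inside tested range, moderate steepness, plateau gap beyond fit error, low compound glow and bead-link interference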); settings: GST-Rac1 beads, Bodipy-FL-GTP binding; at 100 µM (top of the series) unless noted
[6] = target: GTPase HRas (Homo sapiens) (UniProt P01112); experiment: blockade of GTP loading onto mutant Ras – biochemical, activated mutant, multiplex bead flow cytometry, dose response (AID 1341;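 active = dose-response curve with midpoint inside the tested range, moderate steepness, significant amplitude and little compound fluorescence or bead-attachment interference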;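 note: GST-tagged constitutively activated Ras mutant immobilized on beads and multiplexed with other GTPases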)

SMILES | outcome [1] | fluorescence, percent of control (lower = inhibition) [2] [%] | GTP binding, percent of control [3] [%] | outcome [4] | GTP binding signal, raw median fluorescence (lower = inhibition) (MCF (arbitrary fluorescence units)) [5] | outcome [6]
Cc1cccc(OCCn2c(SCCC(=O)O)nc3ccccc32)c1 | inactive | 58 | 85.4 | inactive | 28.9 | inactive
O=c1c2c(-c3ccccc3)csc2nc2c3ccccc3c(NCCN3CCOCC3)nn12 | inactive | 32.1 | 66.4 | inactive | 168 | inactive
Cc1cc2ccccn2c1C(=O)c1ccc(NN)c([N+](=O)[O-])c1 | inactive | 35.2 | 83.1 | inactive | 240 | inactive
CCOc1ccc(C2=Nn3c(nnc3-c3ccco3)SC2)cc1 | inactive | 33.2 | 75.2 | inactive | 179 | inactive
Cc1cccc(OCC(=O)N/N=C/c2ccc3c(c2)OCO3)c1 | inactive | 34.8 | 89.5 | inactive | 256 | inactive
O=C(O)COc1ccccc1/C=N/Nc1ccc(S(=O)(=O)Nc2ccc(Cl)cc2)cc1[N+](=O)[O-] | inactive | 28.1 | 79.9 | inactive | 174 | inactive
c1ccc2[nH]c3cc4ncnc4cc3nc2c1 | inactive | 31.7 | 70.1 | inactive | 189 | inactive
CCc1nnc(NC(=O)CSc2nnc(CNc3ccc(F)cc3)n2C2CCCCC2)s1 | inactive | 52 | 72.6 | inactive | 0 | inactive
O=C(O)c1ccccc1NCc1ccc(Cl)cc1 | inactive | 79.2 | 95.6 | inactive | 50.2 | inactive
COc1ccc(CNc2nc3c(c(=O)n(Cc4ccc(Cl)cc4)c(=O)n3C)n2C)cc1 | inactive | 29.3 | 80.3 | inactive | 228 | inactive
Nc1nn2c(-c3ccccc3)cc(=O)[nH]c2c1N=Nc1ccc(Br)cc1 | inactive | 27.4 | 78.1 | inactive | 197 | inactive
Cc1cc(C)nc(Nc2nc(=O)c3ccccc3s2)n1 | inactive | 50.5 | 61.9 | inactive | 205 | inactive
S=c1[nH]nc(-c2ccco2)n1-c1ccc(Cl)cc1 | inactive | 28.4 | 67.6 | inactive | 209 | inactive
COc1ccc(C(=O)N[C@H](C(=O)OCc2cc(=O)oc3cc(C)ccc23)C(C)C)cc1 | inactive | 50.4 | 63.8 | inactive | 202 | inactive
O=C(COC(=O)C12CC3CC(CC(C3)C1)C2)Nc1nc2c(F)c(F)c(F)cc2s1 | inactive | 44.1 | 68.1 | inactive | 0 | inactive
CCc1nnc(NC(=O)CCC(=O)N2CCN(c3ccccn3)CC2)s1 | inactive | 94 | 163 | inactive | 190 | inactive
O=C(COc1ccccc1[N+](=O)[O-])Nc1cc(Cl)ccc1C(=O)O | inactive | 32.7 | 75.6 | inactive | 215 | inactive
C=CCn1c(-c2csc(-c3ccc(Cl)cc3)n2)n[nH]c1=S | inactive | 40.8 | 89.3 | inactive | 262 | inactive
O=C(c1cccnc1SCCc1ccccc1)N1CCOCC1 | inactive | 77.3 | 101 | inactive | 64.8 | inactive
CCn1c2ccccc2c2nc3cc(C(=O)O)ccc3nc21 | inactive | 34 | 74.6 | inactive | 161 | inactive

SMILES | outcome [1] | fluorescence, percent of control (lower = inhibition) [2] [%] | GTP binding, percent of control [3] [%] | outcome [4] | GTP binding signal, raw median fluorescence (lower = inhibition) (MCF (arbitrary fluorescence units)) [5] | outcome [6]
C/C(=N\NC(=O)c1ccc(Cl)c(S(=O)(=O)Nc2ccccc2Cl)c1)c1ccncc1 | inactive | 38.1 | 54 | inactive | 92 | inactive
NS(=O)(=O)c1cccnc1Nc1c(Cl)cccc1Cl | inactive | 90.6 | 152 | inactive | 187 | inactive
CC1(C)Cc2c(sc3c2C2=NCCN2C=N3)CS1 | inactive | 38.3 | 86.3 | inactive | 280 | inactive
COc1cc2[nH]c(=S)nc(NCCc3ccc(C)cc3)c2cc1OC | inactive | 26.6 | 59.9 | inactive | 125 | inactive
CCN1C(=O)C(CC(=O)Nc2ccc(F)cc2)N(CCc2ccc(OC)cc2)C1=S (stereo not given) | inactive | 33.8 | 78.6 | inactive | 239 | inactive
Cc1n[nH]c(=S)c2nn(-c3cccc(Cl)c3)c(C)c12 | inactive | 55.8 | 71.1 | inactive | 217 | inactive
Cc1cc(OCCSc2nc3ccccc3n2CC(=O)O)ccc1Cl | inactive | 58.4 | 85.5 | inactive | 29.6 | inactive
CC(C)CCNC(=O)Cc1ccc(Nc2nc(=S)[nH]c3ccccc23)cc1 | inactive | 32.2 | 71.5 | inactive | 169 | inactive
Cc1nnc2ccc(-c3cccc(NC(=O)c4ccco4)c3)nn12 | inactive | 28.7 | 59.2 | inactive | 131 | inactive
COc1ccccc1NS(=O)(=O)c1cc([N+](=O)[O-])ccc1N/N=C/c1sc(N2CCOCC2)nc1-c1ccccc1 | inactive | 73.1 | 81 | inactive | 230 | inactive
O=C(O)c1ccc(N2C(=O)/C(=C/c3ccc(-c4ccc([N+](=O)[O-])cc4)o3)C=C2c2ccccc2)cc1 | inactive | 33.9 | 77.4 | inactive | 179 | inactive
CC(C)c1cc(NCc2ccccn2)n2c(nc3ccccc32)c1C#N | inactive | 34.4 | 77.4 | inactive | 178 | inactive
COCCN1C(=O)/C(=C/c2ccc(N3CCCC3)cc2)SC1=S | inactive | 64.2 | 106 | inactive | 311 | inactive
CCC(Oc1ccc2ccccc2c1)C(=O)O (stereo not given) | inactive | 123 | 156 | inactive | 190 | inactive
Cc1c2cc(O)c(=O)cc-2oc2cc(O)c(O)cc12 | inactive | 5290 | 5530 | inactive | 5510 | inactive
Cc1ccccc1-c1nnc(NC(=O)c2ccc(N3C(=O)CCC3=O)cc2)s1 | inactive | 48.6 | 65.8 | inactive | 236 | inactive
COc1cc(C(=O)OCC(=O)Nc2ccc3c(c2)OC(F)(F)O3)ccc1OCc1c(C)noc1C | inactive | 52.4 | 53.9 | inactive | 186 | inactive
O=S(=O)(Cc1ccccc1)N1CCc2ccccc21 | inactive | 48.6 | 63.7 | inactive | 202 | inactive
COC(=O)c1cn(CCOc2ccc(C)cc2)c2ccccc12 | inactive | 37 | 84.4 | inactive | 175 | inactive
CCCN(N=Nc1cccc([N+](=O)[O-])c1)c1cccc([N+](=O)[O-])c1 | inactive | 84.9 | 156 | inactive | 170 | inactive

SMILES | outcome [1] | fluorescence, percent of control (lower = inhibition) [2] [%] | GTP binding, percent of control [3] [%] | outcome [4] | GTP binding signal, raw median fluorescence (lower = inhibition) (MCF (arbitrary fluorescence units)) [5] | outcome [6]
COc1cc(/C=N/Nc2nn3cnnc3c3ccccc23)ccc1O | inactive | 50.3 | 122 | inactive | 90.4 | inactive
Cn1c(=O)c2c(nc(N/N=C/c3ccco3)n2C)n(C)c1=O | inactive | 31.1 | 69.2 | inactive | 165 | inactive
CN(C)c1ccc(/C=C/c2ccc3c4ccccc4ccc3[n+]2-c2ccccc2)cc1 | inactive | 40 | 69.7 | inactive | 236 | inactive
COc1cc2[nH]c(=S)nc(NCC3CCCO3)c2cc1OC (stereo not given) | inactive | 59.4 | 152 | inactive | 177 | inactive
Nc1[nH]n2c(=O)c3c(nc2c1N=Nc1ccccc1)CCCC3 | inactive | 31 | 41.6 | inactive | 109 | inactive
COc1ccc(-c2noc(CCC(=O)N3CCN(c4cc(C)ccc4C)CC3)n2)cc1 | inactive | 25.4 | 76 | inactive | 195 | inactive
COC(=O)CSc1nc2cc(Cl)ccc2c(=O)n1C1CCCC1 | inactive | 98 | 180 | inactive | 186 | inactive
Cc1ccc(CSc2nc3[nH]ncc3c(=O)[nH]2)cc1 | inactive | 37.4 | 80.6 | inactive | 173 | inactive
CCCc1cc(N2CCN(C(=O)c3ccco3)CC2)n2c(nc3ccccc32)c1C#N | inactive | 34.7 | 79 | inactive | 240 | inactive
CC(C)N(C(=O)Cn1cnc2cc([N+](=O)[O-])ccc2c1=O)C(C)C | inactive | 34.2 | 76.5 | inactive | 156 | inactive
CCOc1cc(/C=N/Nc2nncc(-c3ccccc3)n2)ccc1O | inactive | 37.4 | 75.5 | inactive | 160 | inactive
CSc1nsc(SC)c1NC(=O)OC1CCCCC1 | inactive | 43 | 63.4 | inactive | 196 | inactive
O=C(O)c1ccc(/C=N/NC(=O)c2cc(-c3ccc4c5c(cccc35)CC4)n[nH]2)cc1 | inactive | 28.2 | 71.2 | inactive | 151 | inactive
O=C(NC1CCCCC1)C(c1ccco1)N(Cc1ccco1)C(=O)c1ccco1 (stereo not given) | inactive | 90.7 | 174 | inactive | 176 | inactive
CCOc1cc(/C=N/NC(=O)c2cccs2)cc([N+](=O)[O-])c1O | inactive | 25.2 | 57.7 | inactive | 108 | inactive
COC(=O)C1=C(C)NC(=O)/C1=C\c1cc(C)n(-c2c(C)cccc2C)c1C | inactive | 37 | 84.9 | inactive | 308 | inactive
Cc1sc2ncnc(Sc3ccccc3C(=O)O)c2c1C | inactive | 103 | 117 | inactive | 84.4 | inactive
Nc1nc(CN2CCN(c3ccccc3F)CC2)nc(N2CCCc3ccccc32)n1 | inactive | 28.5 | 69.6 | inactive | 210 | inactive
O=C(NCc1cccnc1)c1cccn2c(=O)c3sccc3nc12 | inactive | 32.5 | 74.9 | inactive | 162 | inactive
Cc1c(C=O)c2ccccn2c1C(=O)c1cccc([N+](=O)[O-])c1 | inactive | 31.4 | 76.8 | inactive | 242 | inactive
